Measured values from article PMC7862700, “An all-to-all approach to the identification of sequence-specific readers for epigenetic DNA modifications on cytosine”.

Tests used:
Assay in all cases: DAPPL (digital affinity profiling via proximity ligation, sequencing); 10 mM Tris-HCl pH 7.5, 50 mM NaCl, 1 mM DTT, 4% glycerol, room temperature, 30 min; GST-TFs on glutathione beads, 16-mer random dsDNA library, 0.1% formaldehyde crosslink after washing; high values mean tight binding
Settings in all cases: protein: recombinant; tags: N-terminal GST; dsDNA, one strand shown
ERF = molecular target: T1, ERF (Homo sapiens, UniProt P50548 1-548)
T1 sequence: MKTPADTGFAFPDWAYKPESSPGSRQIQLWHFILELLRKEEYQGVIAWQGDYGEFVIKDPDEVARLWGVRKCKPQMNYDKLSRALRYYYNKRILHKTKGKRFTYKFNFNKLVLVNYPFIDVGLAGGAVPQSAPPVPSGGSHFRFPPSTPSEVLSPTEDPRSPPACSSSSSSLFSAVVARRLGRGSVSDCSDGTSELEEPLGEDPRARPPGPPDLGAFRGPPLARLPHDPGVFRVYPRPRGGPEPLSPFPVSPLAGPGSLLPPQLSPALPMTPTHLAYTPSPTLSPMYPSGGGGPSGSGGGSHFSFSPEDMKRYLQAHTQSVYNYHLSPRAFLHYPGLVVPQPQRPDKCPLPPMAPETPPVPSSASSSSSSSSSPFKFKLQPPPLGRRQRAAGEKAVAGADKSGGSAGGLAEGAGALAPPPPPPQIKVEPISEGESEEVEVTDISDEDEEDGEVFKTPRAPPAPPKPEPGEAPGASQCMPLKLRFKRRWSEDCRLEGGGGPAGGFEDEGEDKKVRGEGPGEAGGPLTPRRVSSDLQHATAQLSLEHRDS
Procedure, shortened: (§1)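 Each value of binding signal is a hexamer's read frequency for a factor divided by the same hexamer's frequency in the tag-only sample. Barcoded, bead-captured GST fusions of human transcription factors made in yeast were pooled with that sample and incubated with 200 nmole of a random double-stranded 16-mer DNA library in Tris/NaCl/DTT/glycerol buffer at room temperature for 30 min. Washing, 0.1% formaldehyde crosslinking, proximity ligation, PCR and Illumina NextSeq500 sequencing followed.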

ETV3L = molecular target: T2, ETV3L (Homo sapiens, UniProt Q6ZN32 1-361)
T2 sequence: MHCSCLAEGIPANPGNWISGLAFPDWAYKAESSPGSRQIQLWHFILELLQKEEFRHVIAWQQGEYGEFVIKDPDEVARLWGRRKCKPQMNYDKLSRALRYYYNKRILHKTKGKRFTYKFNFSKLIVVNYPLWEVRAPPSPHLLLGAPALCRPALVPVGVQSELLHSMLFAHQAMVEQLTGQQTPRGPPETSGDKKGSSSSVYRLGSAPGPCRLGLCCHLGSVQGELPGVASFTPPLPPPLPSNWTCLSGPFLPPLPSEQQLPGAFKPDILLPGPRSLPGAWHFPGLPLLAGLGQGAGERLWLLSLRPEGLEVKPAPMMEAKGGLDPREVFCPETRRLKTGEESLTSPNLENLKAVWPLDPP
Procedure, shortened: as §1

ETS2 = molecular target: T3, ETS2 (Homo sapiens, UniProt P15036 1-469)
T3 sequence: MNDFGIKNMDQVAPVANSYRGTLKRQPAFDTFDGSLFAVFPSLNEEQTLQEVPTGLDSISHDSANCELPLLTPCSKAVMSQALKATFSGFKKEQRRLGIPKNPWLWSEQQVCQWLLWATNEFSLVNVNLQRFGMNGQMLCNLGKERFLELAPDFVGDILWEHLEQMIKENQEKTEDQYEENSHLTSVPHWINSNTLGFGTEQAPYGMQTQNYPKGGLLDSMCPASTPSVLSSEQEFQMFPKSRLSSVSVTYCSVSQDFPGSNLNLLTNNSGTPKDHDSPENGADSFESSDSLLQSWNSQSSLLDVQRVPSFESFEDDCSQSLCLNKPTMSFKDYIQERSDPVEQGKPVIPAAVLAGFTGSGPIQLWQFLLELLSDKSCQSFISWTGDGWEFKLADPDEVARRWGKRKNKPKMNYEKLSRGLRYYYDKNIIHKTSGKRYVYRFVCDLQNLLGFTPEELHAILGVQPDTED
Procedure, shortened: as §1

ETV7 = molecular target: T4, ETV7 (Homo sapiens, UniProt Q9Y603 1-341)
T4 sequence: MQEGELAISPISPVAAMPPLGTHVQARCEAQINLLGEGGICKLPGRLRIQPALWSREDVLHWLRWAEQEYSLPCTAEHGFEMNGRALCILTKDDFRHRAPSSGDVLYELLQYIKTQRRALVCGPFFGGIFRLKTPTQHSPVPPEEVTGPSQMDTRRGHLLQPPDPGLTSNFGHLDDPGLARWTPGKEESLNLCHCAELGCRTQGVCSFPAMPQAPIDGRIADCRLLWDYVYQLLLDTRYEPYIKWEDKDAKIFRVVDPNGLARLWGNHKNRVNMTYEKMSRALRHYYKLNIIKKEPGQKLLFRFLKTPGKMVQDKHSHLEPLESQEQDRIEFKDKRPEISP
Procedure, shortened: as §1

ELF5 = molecular target: T5, ELF5 (Homo sapiens, UniProt Q9UKW6-2 1-255)
T5 sequence: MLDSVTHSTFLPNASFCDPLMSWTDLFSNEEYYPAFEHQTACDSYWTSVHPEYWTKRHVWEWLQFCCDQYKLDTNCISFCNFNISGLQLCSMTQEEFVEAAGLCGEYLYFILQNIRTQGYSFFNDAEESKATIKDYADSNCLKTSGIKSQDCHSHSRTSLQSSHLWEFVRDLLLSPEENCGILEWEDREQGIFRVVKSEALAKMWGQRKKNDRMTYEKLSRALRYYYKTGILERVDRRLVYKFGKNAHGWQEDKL
Procedure, shortened: as §1

ETV3 = molecular target: T6, ETV3 (Homo sapiens, UniProt P41162-2 1-143)
T6 sequence: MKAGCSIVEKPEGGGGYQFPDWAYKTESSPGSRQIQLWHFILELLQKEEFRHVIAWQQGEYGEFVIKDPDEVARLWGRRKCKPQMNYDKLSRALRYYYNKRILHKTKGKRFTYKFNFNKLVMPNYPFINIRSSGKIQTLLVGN
Procedure, shortened: as §1

ETV6 = ETV6 (Homo sapiens, UniProt P41212 1-452)
Procedure, shortened: as §1

SPDEF = molecular target: T7, SPDEF (Homo sapiens, UniProt O95238 1-335)
T7 sequence: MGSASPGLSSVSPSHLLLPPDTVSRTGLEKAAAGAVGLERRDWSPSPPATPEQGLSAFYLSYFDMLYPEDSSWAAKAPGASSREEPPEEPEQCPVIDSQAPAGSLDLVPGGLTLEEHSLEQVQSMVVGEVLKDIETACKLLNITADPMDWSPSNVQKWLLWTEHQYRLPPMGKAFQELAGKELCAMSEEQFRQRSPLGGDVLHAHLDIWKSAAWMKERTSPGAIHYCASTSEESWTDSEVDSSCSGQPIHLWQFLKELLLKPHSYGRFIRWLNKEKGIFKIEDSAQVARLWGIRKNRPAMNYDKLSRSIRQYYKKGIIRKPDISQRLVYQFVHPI
Procedure, shortened: as §1

Sequence of ETV6 (P41212 whole entry): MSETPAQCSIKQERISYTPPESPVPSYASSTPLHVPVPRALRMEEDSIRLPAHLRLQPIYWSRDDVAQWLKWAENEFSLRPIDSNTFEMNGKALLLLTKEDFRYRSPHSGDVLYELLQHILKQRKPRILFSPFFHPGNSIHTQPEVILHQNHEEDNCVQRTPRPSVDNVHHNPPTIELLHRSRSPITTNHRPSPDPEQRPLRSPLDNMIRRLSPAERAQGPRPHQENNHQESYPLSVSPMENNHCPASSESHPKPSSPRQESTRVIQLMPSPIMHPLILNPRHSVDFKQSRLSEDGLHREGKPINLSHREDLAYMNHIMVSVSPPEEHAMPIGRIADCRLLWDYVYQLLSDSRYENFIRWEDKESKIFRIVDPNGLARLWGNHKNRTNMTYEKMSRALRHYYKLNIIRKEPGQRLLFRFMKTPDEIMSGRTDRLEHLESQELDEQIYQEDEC

Row | Sequence | binding signal (ERF) | binding signal (ETV3L) | binding signal (ETS2) | binding signal (ETV7) | binding signal (ELF5) | binding signal (ETV3) | binding signal (ETV6) | binding signal (SPDEF)
1 | GCTGAC | 1.08 fold enrichment (6-mer frequency, TF over GST control) | 1.09 fold enrichment (6-mer frequency, TF over GST control) | 1.11 fold enrichment (6-mer frequency, TF over GST control) | 1.12 fold enrichment (6-mer frequency, TF over GST control) | 1.05 fold enrichment (6-mer frequency, TF over GST control) | 1.17 fold enrichment (6-mer frequency, TF over GST control) | 1 fold enrichment (6-mer frequency, TF over GST control) | –
2 | TGACTG | 1.15 fold enrichment (6-mer frequency, TF over GST control) | 1.16 fold enrichment (6-mer frequency, TF over GST control) | 1.17 fold enrichment (6-mer frequency, TF over GST control) | – | – | – | 1.06 fold enrichment (6-mer frequency, TF over GST control) | 1.05 fold enrichment (6-mer frequency, TF over GST control)
3 | AAGACT | 1.16 fold enrichment (6-mer frequency, TF over GST control) | 1.04 fold enrichment (6-mer frequency, TF over GST control) | 1.07 fold enrichment (6-mer frequency, TF over GST control) | 1.08 fold enrichment (6-mer frequency, TF over GST control) | 1.15 fold enrichment (6-mer frequency, TF over GST control) | 1.12 fold enrichment (6-mer frequency, TF over GST control) | 1.13 fold enrichment (6-mer frequency, TF over GST control) | –
4 | GCGTTT | 1.1 fold enrichment (6-mer frequency, TF over GST control) | 1.11 fold enrichment (6-mer frequency, TF over GST control) | 1.09 fold enrichment (6-mer frequency, TF over GST control) | 1.12 fold enrichment (6-mer frequency, TF over GST control) | 1.12 fold enrichment (6-mer frequency, TF over GST control) | 1.19 fold enrichment (6-mer frequency, TF over GST control) | 1.04 fold enrichment (6-mer frequency, TF over GST control) | –
5 | CATTAT | 1.21 fold enrichment (6-mer frequency, TF over GST control) | 1.24 fold enrichment (6-mer frequency, TF over GST control) | 1.21 fold enrichment (6-mer frequency, TF over GST control) | 1.31 fold enrichment (6-mer frequency, TF over GST control) | 1.12 fold enrichment (6-mer frequency, TF over GST control) | 1.15 fold enrichment (6-mer frequency, TF over GST control) | 1.2 fold enrichment (6-mer frequency, TF over GST control) | –
